Unmarked numbers belong to inactive results. Results filed as inconclusive are left out. Where a call stands in place of a potency, no number is given. Active and inactive are the calls of the source. Unless noted, the call rests on the fitted dose curve; in most records, active means well fitted curve in the direction sought with a large enough effect in the repeat runs; inconclusive means weak or mixed curves; inactive means no such curve, though single readings can be large; an effect the other way counts as inactive or inconclusive.
How the values were obtained:
[1] = qHTS assay to identify small molecule antagonists of the androgen receptor (AR) signaling pathway using the MDA cell line in the presence of 0.5 nM R1881 - cell viability counter screen (AID 1259242); further: nearly all actives have a fitted effect of over 45% in size
Summary of the method: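 Cells seeded at 3,000/well and allowed 5 hr at 37C, 0% CO2 before compound transfer and R1881 (0.5 nM final) addition; 16 hr later, live-cell protease fluorescence indicated cytotoxicity.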

[2] = target: Estrogen receptor (Homo sapiens) (UniProt P03372); experiment: qHTS assay to identify small molecule antagonists of the estrogen receptor alpha (ER-alpha) signaling pathway using the BG1 cell line in the presence of 0.1 nM 17-beta-estradiol (AID 1259244); further: nearly all actives have a fitted effect of over 50% in size
Summary of the method: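 Luciferase signal from VM7Luc4E2 ERE-reporter cells, co-dosed with test compound and 0.1 nM final 17beta-estradiol for 22 h, read with ONE-Glo.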

[3] = qHTS assay to identify small molecule HDAC inhibitors - cell viability counter screen (AID 1259365); further: series mostly up to about 92 µM; nearly all actives have a fitted effect of over 50% in size
Summary of the method: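 To flag cytotoxic hits, 1,500 wild-type HCT-116 cells per well, plated the day before, receive test compounds for 2hr at 37 C before CellTiter-Glo reagent and a luminescence read.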

[4] = qHTS assay to identify small molecule agonists of the sonic hedgehog signaling (Shh) pathway - cell viability counter screen (AID 1259366); further: nearly all actives have a fitted effect of over 50% in size
Summary of the method: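 Fluorescence from CellTiter-Fluor reports live cells in this counter screen. NIH/3T3-derived Gli1-Luc reporter cells receive test compounds for 24hr at 37C; reagent goes in at 23hr.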

[5] = qHTS assay to identify small molecule antagonists of the sonic hedgehog signaling (Shh) pathway - cell viability counter screen (AID 1259367); further: nearly all actives have a fitted effect of over 55% in size
Summary of the method: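 Fluorescence read-out (CellTiter-Fluor, 1 hr at 37C) taken after 23 hr compound treatment of 3T3 Gli1-Luc cells stimulated with conditioned medium. Cells were seeded at 2,000 per well and pre-incubated 4 hr.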

[6] = qHTS assay to identify small molecule antagonists of the sonic hedgehog signaling (Shh) pathway (AID 1259369; calls by dose curve; further: nearly all actives have a fitted effect of over 45% in size; further: potency means the concentration at half of the fitted maximal effect)
Summary of the method: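 Read-out is luminescence from a firefly luciferase gene controlled by the Gli1 response element, in 3T3Gli1-Luc cells pre-incubated 4hr then exposed to compounds and conditioned medium for 24hr.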

[7] = target: Estrogen receptor beta (Homo sapiens) (UniProt Q92731); experiment: qHTS assay to identify small molecule antagonists of the estrogen receptor beta (ER-beta) signaling pathway (AID 1259378; active means well fitted inhibition curve with a large enough effect in the signal ratio in the repeat runs, not every such curve was filed as active; the % refers to the signal ratio)
Summary of the method: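 ER-beta-UAS-bla HEK293T cells in 2% charcoal-stripped FBS medium treated with compound plus 1nM final 17-beta-estradiol for 16 hr at 37C. Beta-lactamase reporter read by FRET substrate fluorescence after 2 hours at room temperature.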

[8] = qHTS assay to identify small molecule agonists of the androgen receptor (AR) signaling pathway in the presence of an antagonist - cell viability counter screen (AID 1259379);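 further: MDA-kb2 human breast cancer cells carrying an MMTV luciferase reporter; series mostly up to about 92 µM; nearly all actives have a fitted effect of over 25% in size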
Summary of the method: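 Each compound was tested at 15 concentrations on MDA-kb2 cells in the presence of 3.0uM nilutamide. Viability was measured by CellTiter-Fluor fluorescence after a 16 hr incubation at 37C in a CO2-free atmosphere.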

[9] = qHTS assay to identify small molecule agonists of the estrogen receptor beta (ER-beta) signaling pathway - cell viability counter screen (AID 1259380); further: nearly all actives have a fitted effect of over 30% in size; further: potency means the concentration at half of the fitted maximal effect
Summary of the method: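 Compounds dissolved in DMSO were pin-transferred onto ER-beta-UAS-bla HEK293T cells that had settled 6 hr, and exposure ran 16 hr at 37C. Following the reporter read, CellTiter-Glo luminescence after 30 min at room temperature indicated cytotoxicity.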

[10] = qHTS assay to identify small molecule antagonists of the estrogen receptor beta (ER-beta) signaling pathway - cell viability counter screen (AID 1259382); further: series mostly up to about 92 µM; nearly all actives have a fitted effect of over 55% in size
Summary of the method: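 CellTiter-Glo ATP luminescence measured after the LiveBLAzer read in the same wells; ER-beta-UAS-bla HEK293T cells, 16 hr compound treatment with 1nM 17-beta-estradiol agonist at 37C, 5% CO2.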

[11] = qHTS assay to identify small molecule agonists or antagonists of the thyroid stimulating hormone receptor (TSHR) signaling pathway - wild type cell line counter screen (AID 1259384; calls by dose curve)
Summary of the method: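 Wild-type Hek293 cells, 800/well, 18 h at 37C, then compound with Ro20-1724 for 30 min RT. cAMP by HTRF (cAMP-d2/anti-cAMP cryptate), 1 h RT, fluorescence read. 15 concentrations, triplicates.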

[12] = qHTS assay to identify small molecule agonists of the estrogen receptor alpha (ER-alpha) signaling pathway in the presence of an antagonist - cell viability counter screen (AID 1259386);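 further: series mostly up to about 92 µM; cells exposed to compounds for 22 h at 37 °C before the viability read; nearly all actives have a fitted effect of over 30% in size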
Summary of the method: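 Using estrogen-depleted VM7Luc4E2 cells, the 15-concentration compound series was applied together with 10.0nM ICI-182,780 and incubated 22hr at 37C/5% CO2. Cell viability was then scored by CellTiter-Fluor.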

[13] = qHTS assay to identify small molecule HDAC inhibitors (AID 1259364); further: potency means the concentration at half of the fitted maximal effect;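 further: wild-type HCT-116 cells with endogenous class I/II HDAC activity; nearly all actives have a fitted effect of over 45% in size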
Summary of the method: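 HCT-116 wt cells, 1,500/well, overnight attach. Compounds (DMSO) 2 h, 37 °C. HDAC-Glo I/II, 30 min RT. Luminescence.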

[14] = qHTS assay to identify small molecule agonists of the sonic hedgehog signaling (Shh) pathway (AID 1259368; calls by dose curve;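 further: NIH/3T3-derived 3T3Gli1-Luc cells carrying a stable Gli1-driven firefly luciferase reporter; series mostly up to about 92 µM; nearly all actives have a fitted effect of over 15% in size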)
Summary of the method: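 Following a 24 hr incubation with DMSO-dissolved compounds at 37 C, 5% CO2, Gli1-Luc NIH/3T3-derived cells received luciferase reagent for 30 min at room temperature prior to luminescence measurement.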

[15] = target: Estrogen receptor beta (Homo sapiens) (UniProt Q92731); experiment: qHTS assay to identify small molecule agonists of the estrogen receptor beta (ER-beta) signaling pathway (AID 1259377; active means well fitted activation curve with a large enough effect in the signal ratio in the repeat runs, not every such curve was filed as active; the % refers to the signal ratio)
Summary of the method: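 Screening used GripTite ER-beta-UAS-bla cells held in 2% charcoal-stripped FBS medium. After overnight (16 hr) compound incubation at 37C, beta-lactamase activity was detected with a FRET substrate by fluorescence.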

[16] = target: Thyrotropin receptor (Homo sapiens) (UniProt P16473); experiment: qHTS assay to identify small molecule antagonists of the thyroid stimulating hormone receptor (TSHR) signaling pathway (AID 1259385; calls by dose curve; further: nearly all actives have a fitted effect of over 20% in size)
Summary of the method: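 TSHR-HEK293 cells (800/well) plated 18 h, then compounds with Ro20-1724 and TSH at 1.5 ng/mL final, 30 min at room temperature. cAMP quantified by HTRF (cAMP-d2/anti-cAMP-cryptate, 1 h); 15 concentrations in triplicate.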

Thyrotropin receptor (Homo sapiens), sequence (P16473 whole entry, looked up): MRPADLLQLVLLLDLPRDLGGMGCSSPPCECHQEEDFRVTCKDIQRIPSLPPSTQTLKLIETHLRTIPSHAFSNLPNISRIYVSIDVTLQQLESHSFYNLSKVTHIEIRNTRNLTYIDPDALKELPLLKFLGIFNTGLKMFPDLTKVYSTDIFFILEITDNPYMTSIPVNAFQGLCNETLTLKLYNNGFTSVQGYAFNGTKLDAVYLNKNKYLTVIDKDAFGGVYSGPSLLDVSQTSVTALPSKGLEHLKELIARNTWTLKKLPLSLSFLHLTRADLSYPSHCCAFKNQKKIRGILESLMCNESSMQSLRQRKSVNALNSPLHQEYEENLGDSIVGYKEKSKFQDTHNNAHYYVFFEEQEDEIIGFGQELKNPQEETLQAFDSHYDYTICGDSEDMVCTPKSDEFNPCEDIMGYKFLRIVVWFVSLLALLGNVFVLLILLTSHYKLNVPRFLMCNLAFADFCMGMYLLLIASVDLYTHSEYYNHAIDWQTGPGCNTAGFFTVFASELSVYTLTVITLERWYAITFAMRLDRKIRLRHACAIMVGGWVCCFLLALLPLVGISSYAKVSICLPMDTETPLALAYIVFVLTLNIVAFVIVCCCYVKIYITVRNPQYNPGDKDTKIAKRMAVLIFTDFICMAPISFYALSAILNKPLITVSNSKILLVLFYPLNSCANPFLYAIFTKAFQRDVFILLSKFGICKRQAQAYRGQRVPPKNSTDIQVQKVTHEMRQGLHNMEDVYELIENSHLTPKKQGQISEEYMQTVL
Estrogen receptor beta (Homo sapiens), sequence (Q92731 whole entry, looked up): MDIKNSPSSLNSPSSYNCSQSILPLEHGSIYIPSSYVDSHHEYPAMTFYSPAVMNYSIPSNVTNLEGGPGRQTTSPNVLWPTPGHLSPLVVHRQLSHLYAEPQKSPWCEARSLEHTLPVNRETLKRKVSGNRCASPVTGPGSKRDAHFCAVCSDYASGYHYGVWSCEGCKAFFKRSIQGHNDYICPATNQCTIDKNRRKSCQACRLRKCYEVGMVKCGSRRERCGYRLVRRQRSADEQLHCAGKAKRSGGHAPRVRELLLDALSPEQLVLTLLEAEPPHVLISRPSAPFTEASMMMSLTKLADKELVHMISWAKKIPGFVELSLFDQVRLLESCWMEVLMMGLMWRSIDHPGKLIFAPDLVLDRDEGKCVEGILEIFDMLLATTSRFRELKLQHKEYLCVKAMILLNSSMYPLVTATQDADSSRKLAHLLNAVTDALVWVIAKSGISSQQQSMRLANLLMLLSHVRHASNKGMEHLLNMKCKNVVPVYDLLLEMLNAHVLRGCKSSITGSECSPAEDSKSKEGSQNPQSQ
Estrogen receptor (Homo sapiens), sequence (P03372 whole entry, looked up): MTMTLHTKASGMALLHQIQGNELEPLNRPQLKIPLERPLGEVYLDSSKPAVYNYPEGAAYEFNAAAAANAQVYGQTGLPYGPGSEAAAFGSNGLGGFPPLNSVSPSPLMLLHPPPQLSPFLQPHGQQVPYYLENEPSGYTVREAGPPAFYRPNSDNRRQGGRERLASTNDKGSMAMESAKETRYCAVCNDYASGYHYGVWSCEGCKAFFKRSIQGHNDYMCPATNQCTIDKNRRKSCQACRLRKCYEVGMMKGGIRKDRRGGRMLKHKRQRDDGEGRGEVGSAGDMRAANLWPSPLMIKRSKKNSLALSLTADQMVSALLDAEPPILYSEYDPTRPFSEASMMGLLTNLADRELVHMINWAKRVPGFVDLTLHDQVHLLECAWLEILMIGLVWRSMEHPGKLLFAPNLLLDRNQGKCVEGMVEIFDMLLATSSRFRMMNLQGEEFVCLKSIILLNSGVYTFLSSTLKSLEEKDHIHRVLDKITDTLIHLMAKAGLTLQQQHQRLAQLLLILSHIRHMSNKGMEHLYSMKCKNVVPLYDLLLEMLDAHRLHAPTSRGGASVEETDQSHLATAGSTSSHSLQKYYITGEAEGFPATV

SMILES	Potency [1]	Potency [2]	Potency [3]	Potency [4]	Potency [5]	Potency [6]	Potency [7]	Potency [8]	Potency [9]	Potency [10]	outcome [11]	Potency [12]	Potency [13]	Potency [14]	Potency [15]	Potency [16]
CCn1nc(C)c2c1C(=O)NCC(c1ccc(O)cc1)=N2	inactive	inactive	inactive	inactive	inactive	0.0122 µM (active)	inactive	inactive	inactive	inactive	inactive	inactive				
CC(=N\O)/C(C)=N/O	inactive		inactive	inactive	inactive			inactive	inactive	inactive	inactive	inactive	inactive	inactive	inactive	inactive
O=C(CS)OCCOC(=O)CS	inactive		inactive	inactive	inactive			inactive	30.6 µM (active)		inactive	inactive	8.63 µM (active)	inactive	inactive	inactive
CC(C)C(OC(=O)c1ccccc1)C(C)(C)COC(=O)c1ccccc1 (centres undefined)	inactive		inactive	inactive	inactive	inactive		inactive		inactive	inactive	inactive	inactive	inactive		inactive
O=C(O)c1ccc(CO)o1	inactive		inactive	inactive	inactive	inactive		inactive	inactive	inactive	inactive	inactive	inactive		inactive	inactive
C=CC(=O)NCOCC(C)C	inactive		inactive	inactive	inactive	inactive	inactive	inactive	inactive	inactive	inactive	inactive	inactive	inactive	inactive	inactive
CCCCCCOC(=O)C(C)C	inactive		inactive	inactive	inactive		inactive	inactive	inactive		inactive	inactive	inactive	inactive	inactive	
CO[C@H]1O[C@H](CO)[C@@H](O)[C@H](O)[C@H]1O	inactive		inactive	inactive	inactive	inactive	inactive	inactive	inactive		inactive		inactive	inactive	inactive	inactive
CCOC(=O)c1ccccc1OC	inactive		inactive	inactive	inactive	inactive	inactive	inactive	inactive	inactive	inactive	inactive	inactive			

— PubChem BioAssay (Tox21)
